Results filed as inconclusive are left out. The source made the active and inactive calls.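 Rule for the calls, unless noted: active = differentiation response of at least 50%, scaled between solvent and reference control, from cells with both markers; inactive = the rest.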

Usually inhibition stands for the change of the read-out against control, counted positive when it falls.

A short description of assay [1]: yeast TOR pathway RPL19A-GFP modulators, primary screen, cell-based, S. cerevisiae, multiplex flow cytometry (AID 1862; in the data active = percent of DMSO control GFP below about 86%;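 note: lower values mimic rapamycin by blocking the RPL19A rise seen in DMSO cells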). The following applies: S. cerevisiae RPL19A-GFP strain, flow cytometry fluorescence, 3 h; at 10 µM; stronger effect = lower value.
Assay [2] can be described thus: modulators of MEP2-GFP levels in yeast, primary screen, S. cerevisiae, multiplex flow cytometry (AID 1867;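 active = GFP response, as percent of the DMSO control, above the screen-wide mean plus 3 SD, about 139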;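 note: median GFP channel fluorescence of barcode-gated MEP2-GFP cells measured by flow cytometry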). The note with it: S. cerevisiae MEP2-GFP strain, 3 h, at 10 µM, stronger effect = higher value, 100% means same as DMSO wells. For orientation: A flow cytometer gives signals particle by particle.
Assay [3] can be described thus: modulators of CIT2-GFP expression in yeast, primary screen, S. cerevisiae, GFP fusion, multiplex flow cytometry (AID 1870;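 active = percent response above a set limit, the screen-wide mean plus 3 SD, cut at about 130% in these data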;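 note: barcoded CIT2-GFP strain pooled with four other GFP strains with rapamycin as positive control; median GFP fluorescence per well over plate mean of DMSO wells so 100% = DMSO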). The following applies: 3 h, at 10 µM, stronger effect = higher value.
A short description of assay [4]: modulators of LAP4-GFP expression in yeast, primary screen, S. cerevisiae, multiplex flow cytometry (AID 1873;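 active = GFP signal, as percent of the solvent control, above the screen mean plus 3 SD, about 149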). The note with it: 3 h, at 10 µM, stronger effect = higher value.
Assay [5] in a line: modulators of AGP1-GFP expression in yeast TOR pathway, primary screen, cell-based, multiplex flow cytometry, S. cerevisiae (AID 1887;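 active = GFP signal above the screen-wide mean plus 3 SD, that is over about 124.5% of the solvent control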;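 note: AGP1-GFP fusion strain of S. cerevisiae within a five-strain barcoded multiplex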). The note with it: 3 h, at 10 µM, stronger effect = higher value.
Assay [6] in a line: inhibitors of CD8+ T cell-vesicle binding, pilot screen, LFA-1/ICAM-1 modulator project, MLPCN validation set, flow cytometry (AID 2523;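 active = response below a set limit, under 55% cells CD8-positive and vesicle-bound, and CD8 cells' 90th-percentile brightness under 279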;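 for vesicle binding response: mean PE anti-B7-1 fluorescence of CD8+ cells relative to row control; 100% = QL9-loaded vesicles with DMSO vehicle in the same plate row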). The note with it: 2C mouse CD8+ T cells, at 7 µM, stronger effect = lower value; double positive events: measured here: CD8+/vesicle+ event percentage.
Assay [7] has as its target Integrin beta-1 (Homo sapiens) + Integrin alpha-4 (Homo sapiens) (UniProt P13612+P05556). The assay is described as follows: inhibition of HUTS-21 binding to VLA-4, pilot screen, VLA-4 allosteric modulator project, U937 cells, HUTS-21 mAb, flow cytometry, validation set (AID 2674;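 active = inhibition above 50%, about 3 SD of the validation set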;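 note: antibody binding induced by the VLA-4 ligand LDV present at three times its Kd; 0% = LDV ligand with antibody and no compound and 100% = antibody without LDV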). The following applies: HUTS-21 LIBS mAb binding, at 6.7 µM, stronger effect = higher value, binding induced by LDV ligand.

The nature of assay [8]: superoxide lowering in aged yeast cells, pilot screen, validation compound set (AID 2706;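 active = superoxide response below 65% of plate, a cut near 3 SD across the whole screen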;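 note: yeast exposed to compound for one week at 30 degrees C before staining; 100% = mean of all compound wells on the same plate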). The following applies: S. cerevisiae aging, superoxide DHE fluorescence; at 10 µM; stronger effect = lower value.
Assay [9] deals with Beta-adrenergic receptor kinase 1 (Homo sapiens) (UniProt P25098). Nature of the assay: GRK2 binders displacing RNA aptamer, biochemical, validation, human GRK2, bead flow cytometry (AID 488806;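 active = aptamer binding inhibition above 30%, about 3 SD of noise from non-fluorescent compounds; inactive = inhibition at or below 30%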). The following applies: bead-bound GRK2, FAM-aptamer displacement, at 10 µM, stronger effect = higher value.
Beta-adrenergic receptor kinase 1 (Homo sapiens), sequence (P25098 whole entry, looked up): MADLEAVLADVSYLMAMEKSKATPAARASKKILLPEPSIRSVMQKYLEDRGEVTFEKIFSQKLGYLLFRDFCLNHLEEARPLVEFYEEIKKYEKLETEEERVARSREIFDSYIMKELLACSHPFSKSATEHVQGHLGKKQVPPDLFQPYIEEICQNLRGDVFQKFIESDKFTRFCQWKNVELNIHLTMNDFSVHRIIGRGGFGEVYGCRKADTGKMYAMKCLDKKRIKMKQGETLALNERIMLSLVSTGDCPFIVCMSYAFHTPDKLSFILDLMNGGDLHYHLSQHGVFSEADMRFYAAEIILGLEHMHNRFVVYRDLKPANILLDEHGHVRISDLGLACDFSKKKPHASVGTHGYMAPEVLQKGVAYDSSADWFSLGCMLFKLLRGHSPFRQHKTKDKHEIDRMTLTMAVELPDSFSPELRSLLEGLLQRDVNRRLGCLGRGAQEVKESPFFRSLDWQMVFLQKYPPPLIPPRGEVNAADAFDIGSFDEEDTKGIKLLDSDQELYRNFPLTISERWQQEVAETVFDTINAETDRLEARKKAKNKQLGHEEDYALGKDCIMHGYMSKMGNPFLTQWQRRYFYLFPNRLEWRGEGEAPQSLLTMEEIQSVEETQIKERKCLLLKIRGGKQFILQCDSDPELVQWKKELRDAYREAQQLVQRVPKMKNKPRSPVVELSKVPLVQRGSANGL
Assay [10] has as its target Beta-2 adrenergic receptor (Homo sapiens) (UniProt P07550). Nature of the assay: beta2AR agonists driving receptor internalization, pilot screen, cell-based, FAP fluorogen, flow cytometry, validation set (AID 504459;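 active = percent response above 42, roughly 3 SD of non-fluorescent test compounds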;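 note: agonist-driven loss of surface beta2AR via internalization measured by FAP dye flow cytometry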). The following applies: Am2.2-beta2AR cells, FAP surface receptor flow cytometry; at 10 µM; stronger effect = higher value.
Assay [11] has as its target AP-2 complex subunit beta (Homo sapiens) (UniProt P63010). The assay is described as follows: inhibitors of arrestin peptide binding to AP2, pilot screen, biochemical, validation set, GST-AP2 beads, flow cytometry (AID 504541;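 active = inhibition above 54%, about 3 SD of non-fluorescent compounds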;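 note: AP2 carries R879A mutation and is captured from E. coli lysate; bead-bound FITC arrestin peptide fluorescence measuring arrestin peptide binding to AP2; 0% = DMSO wells and 100% = excess unlabeled arrestin peptide control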). The note with it: FITC arrestin peptide, at 10 µM, stronger effect = higher value, AP2 beta2 appendage fragment, R879A mutant.
A short description of assay [12]: yeast V-ATPase proton transport modulators, S. cerevisiae, pHLuorin, HTS validation (AID 504600; in the data active = response above about 15%;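 note: plate controls were DMSO for no effect and reference compound for full effect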). The following applies: S. cerevisiae pHLuorin cytosolic pH, at 10 µM, stronger effect = higher value.
The subject of assay [13] is anti-desmoglein-3 scFv antibody binding to human DSG3. Nature of the assay: inhibitors of anti-DSG3 scFv binding to DSG3, pilot screen, biochemical, validation compound set, bead-based, flow cytometry (AID 588368;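 active = binding below the plate cutoff, the plate median minus 3 SD, with a reading above zero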;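 note: signal is the median channel fluorescence of bead-bound GFP antibody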). The following applies: Protein G beads, DSG3-Fc, scFv-GFP binding, at 10 µM, stronger effect = lower value.
Assay [14] in a line: inhibitors of fungal efflux pumps CDR1, CDR2, MDR1, pilot screen, validation compound set, multiplex, phenotypic (AID 588506;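 active = efflux inhibition above 0.42, the validation set average plus 4 SD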;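 note: Nile Red retained in cells so higher fluorescence means more efflux inhibition; 0 = negative control wells and 1 = enniatin B 25 µM full block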). The following applies: S. cerevisiae pump-expressing triplex, Nile Red efflux flow cytometry; at 10 µM; stronger effect = higher value; the pumps come from Candida albicans.
The target of assay [15] is ATP-binding cassette sub-family B member 6 (Homo sapiens) (UniProt Q9NP58). The assay is described as follows: ABCB6 transporter inhibitors, pilot screen, K562-ABCB6 cells, flow cytometry, validation set (AID 588550;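 active = inhibition above the screen-wide mean plus 3 SD, about 51%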;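 note: 0% = DMSO wells and 100% = benzethonium chloride 70 µM positive control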). The following applies: K562-ABCB6 porphyrin accumulation, 1 h, at 10 µM, stronger effect = higher value.
ATP-binding cassette sub-family B member 6 (Homo sapiens), sequence (Q9NP58 whole entry, looked up): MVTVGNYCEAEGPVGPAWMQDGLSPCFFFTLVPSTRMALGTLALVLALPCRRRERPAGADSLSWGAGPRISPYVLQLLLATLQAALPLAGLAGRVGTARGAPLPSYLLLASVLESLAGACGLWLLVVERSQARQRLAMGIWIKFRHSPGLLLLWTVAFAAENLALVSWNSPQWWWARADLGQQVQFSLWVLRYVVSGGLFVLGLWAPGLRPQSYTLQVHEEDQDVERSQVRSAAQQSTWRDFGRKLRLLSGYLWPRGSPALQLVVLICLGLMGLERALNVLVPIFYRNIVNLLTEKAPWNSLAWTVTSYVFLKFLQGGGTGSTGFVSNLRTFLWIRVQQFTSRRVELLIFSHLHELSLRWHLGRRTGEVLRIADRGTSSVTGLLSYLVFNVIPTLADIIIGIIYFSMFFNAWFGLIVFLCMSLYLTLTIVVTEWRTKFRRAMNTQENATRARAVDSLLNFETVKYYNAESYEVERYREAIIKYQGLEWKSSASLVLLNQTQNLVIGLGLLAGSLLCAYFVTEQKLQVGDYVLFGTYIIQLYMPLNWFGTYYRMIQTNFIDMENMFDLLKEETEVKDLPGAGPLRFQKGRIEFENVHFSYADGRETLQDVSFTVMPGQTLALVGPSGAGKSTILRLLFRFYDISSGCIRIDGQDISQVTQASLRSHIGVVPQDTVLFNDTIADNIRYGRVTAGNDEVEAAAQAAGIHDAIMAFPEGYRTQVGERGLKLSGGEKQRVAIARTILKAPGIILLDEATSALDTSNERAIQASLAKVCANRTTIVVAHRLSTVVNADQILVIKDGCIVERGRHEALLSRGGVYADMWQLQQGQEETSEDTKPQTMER
Assay [16] can be described thus: promoters of myeloid differentiation in arrested cells, primary screen, cell-based, GFP/MAC1 double positive, flow cytometry, validation set (AID 588685).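 Note: compound exposure lasts four days before antibody staining and flow analysis; 0% = DMSO wells and 100% = 5 µM fulvestrant positive control.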 The following applies: ER-HoxA9 marrow cells, stronger effect = higher value, normalized: vehicle 0, fulvestrant 100.

Beta-2 adrenergic receptor (Homo sapiens), sequence (P07550 whole entry, looked up): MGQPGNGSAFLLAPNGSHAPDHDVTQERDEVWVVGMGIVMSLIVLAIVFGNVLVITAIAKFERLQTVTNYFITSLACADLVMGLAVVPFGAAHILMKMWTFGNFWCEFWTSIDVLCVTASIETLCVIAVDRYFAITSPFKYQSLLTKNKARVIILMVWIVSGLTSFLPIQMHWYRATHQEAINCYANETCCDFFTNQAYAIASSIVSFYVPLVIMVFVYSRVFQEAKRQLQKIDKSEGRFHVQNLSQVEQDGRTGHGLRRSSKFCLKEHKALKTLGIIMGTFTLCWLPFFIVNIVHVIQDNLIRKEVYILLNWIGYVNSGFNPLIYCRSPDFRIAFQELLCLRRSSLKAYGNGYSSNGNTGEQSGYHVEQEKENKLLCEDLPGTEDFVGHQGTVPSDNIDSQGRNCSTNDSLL
AP-2 complex subunit beta (Homo sapiens), sequence (P63010 whole entry, looked up, the tested form may be a part, one chain of several): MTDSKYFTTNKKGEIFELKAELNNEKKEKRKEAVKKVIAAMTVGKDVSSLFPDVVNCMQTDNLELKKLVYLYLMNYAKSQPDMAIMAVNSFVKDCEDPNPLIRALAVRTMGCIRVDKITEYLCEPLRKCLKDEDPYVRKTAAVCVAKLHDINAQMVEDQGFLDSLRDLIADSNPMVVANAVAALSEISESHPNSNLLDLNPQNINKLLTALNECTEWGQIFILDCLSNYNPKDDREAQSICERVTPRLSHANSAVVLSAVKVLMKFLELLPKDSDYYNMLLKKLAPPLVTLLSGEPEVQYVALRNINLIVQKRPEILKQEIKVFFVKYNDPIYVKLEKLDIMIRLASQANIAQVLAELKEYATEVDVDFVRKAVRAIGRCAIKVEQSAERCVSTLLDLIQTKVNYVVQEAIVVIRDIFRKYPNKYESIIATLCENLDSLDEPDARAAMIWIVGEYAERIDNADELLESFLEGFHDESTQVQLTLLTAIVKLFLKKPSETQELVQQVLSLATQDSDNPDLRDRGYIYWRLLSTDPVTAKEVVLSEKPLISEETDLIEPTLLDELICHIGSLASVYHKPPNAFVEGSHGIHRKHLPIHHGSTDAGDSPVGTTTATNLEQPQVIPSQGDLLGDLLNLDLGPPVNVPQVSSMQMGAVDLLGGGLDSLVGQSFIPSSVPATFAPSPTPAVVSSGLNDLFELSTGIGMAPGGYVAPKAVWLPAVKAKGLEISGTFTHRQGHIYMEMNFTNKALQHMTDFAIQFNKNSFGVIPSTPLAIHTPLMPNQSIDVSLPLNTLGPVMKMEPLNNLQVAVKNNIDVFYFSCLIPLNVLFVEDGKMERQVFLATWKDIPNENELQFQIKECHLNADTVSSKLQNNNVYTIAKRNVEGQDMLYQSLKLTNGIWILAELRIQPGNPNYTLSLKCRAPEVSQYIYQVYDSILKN
Integrin beta-1 (Homo sapiens) + Integrin alpha-4 (Homo sapiens), sequence (P05556 whole entry, looked up): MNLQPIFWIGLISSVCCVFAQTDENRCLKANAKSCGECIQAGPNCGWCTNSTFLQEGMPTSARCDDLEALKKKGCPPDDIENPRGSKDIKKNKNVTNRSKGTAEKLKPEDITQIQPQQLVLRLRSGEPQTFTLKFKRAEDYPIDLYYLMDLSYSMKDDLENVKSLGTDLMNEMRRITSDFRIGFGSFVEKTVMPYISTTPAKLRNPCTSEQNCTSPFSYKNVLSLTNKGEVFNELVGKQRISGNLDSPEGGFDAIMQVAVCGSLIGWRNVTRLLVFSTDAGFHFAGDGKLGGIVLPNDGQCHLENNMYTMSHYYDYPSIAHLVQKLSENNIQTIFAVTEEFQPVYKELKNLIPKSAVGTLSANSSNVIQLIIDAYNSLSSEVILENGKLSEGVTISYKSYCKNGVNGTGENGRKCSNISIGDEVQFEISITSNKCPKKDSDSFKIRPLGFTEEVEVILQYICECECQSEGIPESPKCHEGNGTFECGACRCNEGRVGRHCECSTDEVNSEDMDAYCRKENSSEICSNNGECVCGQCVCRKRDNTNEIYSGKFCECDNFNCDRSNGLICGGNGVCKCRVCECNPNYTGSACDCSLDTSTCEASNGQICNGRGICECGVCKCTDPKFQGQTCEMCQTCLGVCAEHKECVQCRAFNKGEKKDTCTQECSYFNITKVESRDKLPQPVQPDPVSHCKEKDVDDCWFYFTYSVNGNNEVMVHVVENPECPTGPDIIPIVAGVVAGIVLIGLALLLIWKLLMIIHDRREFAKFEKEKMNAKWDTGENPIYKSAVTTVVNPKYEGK
Integrin beta-1 (Homo sapiens) + Integrin alpha-4 (Homo sapiens), sequence (P13612 whole entry, looked up): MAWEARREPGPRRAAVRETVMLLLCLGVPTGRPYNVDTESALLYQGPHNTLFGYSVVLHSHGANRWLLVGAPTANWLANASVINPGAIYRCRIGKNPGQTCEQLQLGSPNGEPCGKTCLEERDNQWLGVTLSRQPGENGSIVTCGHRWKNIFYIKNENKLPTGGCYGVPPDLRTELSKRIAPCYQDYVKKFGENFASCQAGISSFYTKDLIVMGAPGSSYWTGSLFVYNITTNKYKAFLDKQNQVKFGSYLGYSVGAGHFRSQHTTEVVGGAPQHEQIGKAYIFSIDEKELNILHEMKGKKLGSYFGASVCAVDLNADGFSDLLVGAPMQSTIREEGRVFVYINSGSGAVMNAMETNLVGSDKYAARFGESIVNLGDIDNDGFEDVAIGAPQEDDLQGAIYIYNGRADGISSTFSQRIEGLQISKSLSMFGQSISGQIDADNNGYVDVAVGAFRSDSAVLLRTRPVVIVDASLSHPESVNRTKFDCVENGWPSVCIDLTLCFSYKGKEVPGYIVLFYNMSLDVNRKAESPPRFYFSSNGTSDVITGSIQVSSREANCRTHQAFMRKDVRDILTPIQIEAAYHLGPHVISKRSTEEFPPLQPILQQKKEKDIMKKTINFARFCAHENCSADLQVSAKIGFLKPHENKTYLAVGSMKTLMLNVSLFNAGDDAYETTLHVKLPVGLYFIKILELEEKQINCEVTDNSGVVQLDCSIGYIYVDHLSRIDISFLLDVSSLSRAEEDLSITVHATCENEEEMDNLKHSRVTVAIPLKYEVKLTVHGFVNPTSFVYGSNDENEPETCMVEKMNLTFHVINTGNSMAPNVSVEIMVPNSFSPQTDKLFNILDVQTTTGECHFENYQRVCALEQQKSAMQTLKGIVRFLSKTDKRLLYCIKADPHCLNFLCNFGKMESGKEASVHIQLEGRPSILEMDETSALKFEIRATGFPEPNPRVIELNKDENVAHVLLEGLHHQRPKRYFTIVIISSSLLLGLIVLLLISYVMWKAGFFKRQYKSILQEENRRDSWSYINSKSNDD

As to `Cc1ccc(S(=O)(=O)N[C@@H](C)C(=O)N2CCC(C(=O)N3CCC[C@H]3C(=O)O)CC2)cc1`, the percent of DMSO control GFP in [1] was 95% (inactive). For the same molecule, the figures for the GFP response vs DMSO in [2] and in assay [4] were 129% (inactive) and 79.2% (inactive), respectively. Moreover, in assay [3], the percent response of DMSO control is 103% (inactive). In [5], the GFP response, % of DMSO is 88.4% (inactive). Moreover, in assay [6], the double positive events was determined as 71%. Besides, the vesicle binding response in assay [6] was 174% (inactive). The inhibition in assay [7] was 3.55% (inactive); in [11], -9.12% (inactive); in assay [15] it was 8% (inactive). The superoxide response (% of plate) in assay [8] was 92.7% (inactive). Also, the aptamer binding inhibition in assay [9] is 9% (inactive). In addition, the figures for the response in assay [10] and in assay [12] were -2.38% (inactive) and -1.19% (inactive), respectively. For the same molecule, in assay [13], the binding (% of control) was 100% (inactive). Besides, in [14], the efflux inhibition (fraction of control) was -0.2 (inactive). For the same molecule, the differentiation response in [16] is 0% (inactive).
Turning to `O=C(NCc1ccc(N2CCCC2=O)cc1)c1cccc(Cl)c1`, the percent of DMSO control GFP in assay [1] is 102% (inactive). In addition, the results for the GFP response vs DMSO in assay [2] and in assay [4] were 101% (inactive) and 105% (inactive), respectively. In addition, the percent response of DMSO control in assay [3] was 111% (inactive). Besides, the GFP response, % of DMSO in assay [5] was 99.4% (inactive). In assay [6], this molecule registered a double positive events of 57.4%. Further, the vesicle binding response in [6] was 215% (inactive). Besides, the inhibition was -1.49% (inactive) in assay [7], 7.63% (inactive) in assay [11] and 0% (inactive) in [15]. Also, the superoxide response (% of plate) in [8] was 101% (inactive). The aptamer binding inhibition in [9] was 1% (inactive). For the same molecule, the results for the response in assay [10] and in assay [12] were -4.33% (inactive) and -1.49% (inactive), respectively. In addition, the binding (% of control) in assay [13] is 106% (inactive). In assay [14], the efflux inhibition (fraction of control) is -0.14 (inactive). Besides, the differentiation response in assay [16] is -5.62% (inactive).
`CN(C)CCOC(=O)C(c1ccccc1)C1(O)CCCC1` (stereo not given): in assay [1], the percent of DMSO control GFP was 92% (inactive). For the same molecule, the GFP response vs DMSO in assay [2] is 137% (inactive); in [4], 75.9% (inactive). In assay [3], the percent response of DMSO control was 97.9% (inactive). Besides, the GFP response, % of DMSO in assay [5] was 84.3% (inactive). In assay [6], this molecule gave a double positive events of 65.7%. In addition, in [6], the vesicle binding response was 249% (inactive). The inhibition in [7] was 13.2% (inactive); in [11], 1.31% (inactive); in assay [15], 14% (inactive). Further, in [8], the superoxide response (% of plate) was 96.1% (inactive). Also, the aptamer binding inhibition in assay [9] was 3% (inactive). In addition, the response in assay [10] is 2.3% (inactive); in assay [12], 0.51% (inactive). Besides, the binding (% of control) in assay [13] is 103% (inactive). Also, in assay [14], the efflux inhibition (fraction of control) was 0.05 (inactive). Also, in [16], the differentiation response is -6.55% (inactive).
Turning to `C1CCC(C(CC2CCCCN2)C2CCCCC2)CC1` (stereo not given), the percent of DMSO control GFP in [1] was 97.9% (inactive). Also, the GFP response vs DMSO in [2] was 107% (inactive); in assay [4], 130% (inactive). The percent response of DMSO control in [3] is 101% (inactive). Further, the GFP response, % of DMSO in assay [5] is 116% (inactive). For the same molecule, the double positive events in assay [6] stood at 62%. Moreover, in [6], the vesicle binding response was 170% (inactive). Besides, the inhibition was -17.3% (inactive) in [7], -6.24% (inactive) in assay [11] and -5% (inactive) in assay [15]. Moreover, the superoxide response (% of plate) in [8] is 119% (inactive). Also, in assay [9], the aptamer binding inhibition was -11% (inactive). Besides, the response was 26.4% (inactive) in assay [10] and 2.51% (inactive) in [12]. Also, the binding (% of control) in assay [13] is 109% (inactive). Moreover, in [14], the efflux inhibition (fraction of control) is 0.12 (inactive). Besides, in [16], the differentiation response is -5.97% (inactive).
In the case of `CCC(=O)c1ccc(OCc2ccc(C(=O)OC)cc2)cc1`, the percent of DMSO control GFP in [1] is 104% (inactive). Also, the GFP response vs DMSO in [2] was 104% (inactive); in assay [4] it was 112% (inactive). For the same molecule, the percent response of DMSO control in assay [3] was 106% (inactive). The GFP response, % of DMSO in assay [5] was 98.6% (inactive). In assay [6], this molecule gave a double positive events of 54.8%. The vesicle binding response in assay [6] was 127% (inactive). Besides, the inhibition in [7] is 4.27% (inactive); in assay [11], 10.4% (inactive); in assay [15], 10% (inactive). Also, the superoxide response (% of plate) in [8] is 90.3% (inactive). The aptamer binding inhibition in assay [9] was -1% (inactive). Moreover, the response in assay [10] is 4.9% (inactive); in [12] it was 23.8% (active). Moreover, the binding (% of control) in assay [13] is 96.4% (inactive). In addition, the efflux inhibition (fraction of control) in assay [14] is -0.045 (inactive). Further, the differentiation response in assay [16] is -23.6% (inactive).
